About 83,000 compounds went through this panel and 20% of them were active in at least one assay; those are over-represented in the sample as a whole.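 Method: cells in 96-well plates; compound added at one concentration; 48 h incubation; percent growth measured; values under 10 scored active.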 Calls of active or inactive are those of the source.
What was measured:
Assay in all cases: NCI-60 one-dose screen, 48 h (100 = growth as untreated, 0 = no growth, -100 = all killed)
[1] = system: NCI-H23 lung; conditions: 10 µM unless noted
[2] = system: NCI-H226 lung; conditions: 10 µM unless noted
[3] = system: NCI-H322M lung; conditions: 10 µM unless noted
[4] = system: NCI-H460 lung; conditions: 10 µM unless noted
[5] = system: HOP-92 NSCLC; conditions: 10 µM
[6] = system: NCI-H522 lung; conditions: 10 µM
[7] = system: A549/ATCC NSCLC; conditions: 10 µM unless noted
[8] = system: 786-0 renal; conditions: 10 µM unless noted
[9] = system: COLO 205 colon; conditions: 10 µM unless noted

Measured: growth

COc1ccc(-c2cc(C#N)c(NNC(C)=O)[nH]2)cc1
inactive: [1] 91.4% | [2] 104% | [3] 117% | [4] 128% | [5] 178% | [6] 107% | [7] 115% | [8] 95.3% | [9] 129%

Cc1ccc2c(c1)C(=O)CCS2
inactive: [1] 100% | [2] 101% | [3] 93.5% | [4] 117% | [5] 89.1% | [6] 95.2% | [7] 97.2% | [8] 101% | [9] 98.2%

COc1ccc(C2=C/C(=C\c3ccc(Cl)cc3)C(=O)NN2C(=S)NN)cc1
inactive: [1] 92.5% | [2] 87.6% | [3] 102% | [4] 102% | [5] 74% | [6] 83.9% | [7] 101% | [8] 104% | [9] 114%

CCOC(=O)c1ccc2n1CCCc1cnc(NC(C)=O)nc1-2
inactive: [1] 112% | [2] 82.4% | [3] 110% | [4] 112% | [5] 82.2% | [6] 97% | [7] 109% | [8] 99.4% | [9] 122%

OCC(O)C(O)CC1SCCS1 (centres undefined)
inactive: [1] 97.3% | [2] 91.9% | [3] 109% | [4] 108% | [5] 104% | [6] 96.6% | [7] 101% | [8] 96% | [9] 106%

CCN(CC)CCCC(C)Nc1c(C)cnc2cc(Cl)c(C)cc12 (centres undefined)
inactive: [1] 91.9% | [2] 96.2% | [3] 87.6% | [4] 90.2% | [5] 70.4% | [6] 82.3% | [7] 103% | [8] 64.7% | [9] 72.2%

CCOC(=O)C1=C(C(F)(F)F)NC(=S)NC1CN1C(=O)c2ccccc2C1=O (centres undefined)
inactive: [1] 87.5% | [2] 116% | [3] 103% | [4] 106% | [5] 82.3% | [6] 111% | [7] 118% | [8] 99.7% | [9] 119%

CCCCCCCCCCCCCCCCCC1=NCCN1CCNC(C)=O
inactive: [1] 93% | [2] 100% | [3] 90.6% | [4] 50.5% | [5] 62.1% | [6] 98.8% | [7] 79.3% | [8] 92.3% | [9] 92.6%

Oc1ccccc1/C=N/N=C\c1ccccc1Cl
inactive: [1] 88.3% | [2] 76.8% | [3] 97.6% | [4] 99% | [5] 77.5% | [6] 92.3% | [7] 101% | [8] 100% | [9] 109%

c1ccc(Nc2ncc3c(n2)-c2cccn2CC3)cc1
inactive: [1] 98.7% | [2] 59.2% | [3] 86.9% | [4] 95.9% | [5] 77.4% | [6] 85.8% | [7] 113% | [8] 98.7% | [9] 112%

CCC(C)(C)c1ccc(OCCCCCCN2CCNCC2)cc1
inactive: [1] 60% | [2] 92.7% | [3] 76.1% | [4] 17.7% | [5] 51.3% | [6] 95.5% | [7] 53.5% | [8] 59.5%
active: [9] -50%

O=C(Nc1ccc(Cl)cn1)C1(c2ccccc2)CCCCC1
inactive: [1] 114% | [2] 103% | [3] 119% | [4] 102% | [5] 60.7% | [6] 140% | [7] 110% | [8] 97.5% | [9] 103%

Oc1ccccc1\C=N/N=C/C=C/c1ccccc1
inactive: [1] 92.7% | [2] 103% | [3] 98.6% | [4] 99% | [5] 103% | [6] 87.4% | [7] 105% | [8] 111% | [9] 108%

C[C@@H](c1ccc2c(c1)[nH]c1ccc(Cl)cc12)c1nc2ccc(Cl)cc2[nH]1
inactive: [1] 85.6% | [2] 101% | [3] 85.8% | [4] 82.4% | [5] 99.5% | [6] 43.6% | [7] 88.3% | [8] 75.9% | [9] 116%

COc1ccc(C(=O)c2no[n+]([O-])c2C(=O)c2ccc(OC)cc2)cc1
inactive: [1] 89.6% | [2] 41.7% | [3] 83.8% | [4] 89.8% | [7] 94.8%
active: [5] -73.5% | [6] -88.3% | [8] -98.7% | [9] -85.7%

Nc1cc(N)c2nc(-c3ccccc3)c(NCCc3ccc(Cl)c(Cl)c3)nc2c1
active: [1] -63.9% | [2] -76.2% | [3] -91.7% | [4] -10.9% | [5] -78.5% | [6] -72.1% | [7] -62.8% | [8] -97.9% | [9] -62.4%

COc1ccc(/C=C(/C(=O)N2CCN(c3ccc(C)cc3)CC2)c2cc(OC)c(OC)c(OC)c2)cc1N
inactive: [1] 38.1% | [2] 98.3% | [3] 43.7% | [5] 17.6% | [7] 23.1% | [8] 18.5%
active: [4] 5.51% | [6] -12.8% | [9] -43.9%

Cc1ccnc2c(NC(C)CCCN)cc(O)c(O)c12 (centres undefined)
inactive: [1] 40.4% | [2] 111% | [3] 75.3% | [4] 115% | [5] 47.6% | [6] 12.6% | [7] 94.7% | [8] 95.1% | [9] 77.8%

Nc1ccc(S(=O)(=O)Nc2cc(F)cc(F)c2)cc1
inactive: [1] 111% | [2] 104% | [3] 114% | [4] 110% | [5] 99.9% | [6] 94.9% | [7] 119% | [8] 99.7% | [9] 112%

COC(=O)c1ccc2[nH]c(O)c(C(=Nc3ccc(N(C)C(=O)CN4CCN(C)CC4)cc3)c3ccc(OC)cc3)c2c1
active: [9] 0.878%
inactive: [1] 28.1% | [2] 25.8% | [3] 38% | [4] 14.8% | [5] 38% | [6] 17.4% | [7] 16% | [8] 21.7%

CCCCN(CCCC)CC(O)CN(CC)CC (centres undefined)
inactive: [1] 99.6% | [2] 96.3% | [3] 97.6% | [4] 114% | [5] 93.4% | [6] 95.3% | [7] 99% | [8] 104% | [9] 99.3%

CCC1(CC)C(OC)NC(Br)=C(C#N)C1(C#N)C(N)=O (centres undefined)
inactive: [1] 99.1% | [2] 114% | [3] 118% | [4] 115% | [5] 77.3% | [6] 98% | [7] 114% | [8] 94.3% | [9] 126%

COC(=O)C(C)[C@H]1CC[C@@H]2[C@]1(C)CC=C1[C@]23C=C[C@]2(C[C@@H](OC(C)=O)CC[C@]12C)C(C(=O)OC)C3C(=O)OC (some centres undefined)
inactive: [1] 92.3% | [2] 89.8% | [3] 102% | [4] 101% | [5] 83.5% | [6] 96.8% | [7] 91.5% | [8] 105% | [9] 98.8%

Cc1ccc(S(=O)(=O)N/N=C2\CC3CCC2C3)cc1 (centres undefined)
inactive: [1] 117% | [2] 96.8% | [3] 99.3% | [4] 107% | [5] 87.2% | [6] 96.7% | [7] 105% | [8] 100% | [9] 113%

O=C(/C=C/c1cccc(O)c1)c1cccc(-n2cc(-c3ccc(Cl)cc3)[nH]c2=O)c1
inactive: [7] 28.3% | [9] 42.1%
active: [1] -19.5% | [2] -48.7% | [3] -0.035% | [4] -4.62% | [5] -35.6% | [6] -48.6% | [8] -74.7%

COC1(OC)N=C(N)C2(C#N)C3(C(=O)Nc4ccccc43)C12C#N (centres undefined)
inactive: [1] 81.6% | [2] 62.5% | [3] 105% | [4] 104% | [5] 73% | [6] 80.7% | [7] 104% | [8] 94.3% | [9] 116%

COc1ccc(/C=C(/C(=O)N2CCCCC2)c2cc(OC)c(OC)c(OC)c2)cc1
inactive: [1] 36.3% | [2] 94.8% | [3] 45.2% | [4] 11.6% | [5] 45.5% | [7] 34.9% | [8] 23.5%
active: [6] -24.2% | [9] -14.6%

O=C(N/N=C\c1ccc(-c2ccc(Br)cc2)o1)c1cc2oc(-c3cccc(C(F)(F)F)c3)cc2[nH]1
inactive: [1] 96.8% | [2] 106% | [3] 70.6% | [4] 91.5% | [5] 111% | [6] 122% | [7] 38.3% | [9] 107%

CCOC(=O)c1c2c(cn1Cc1ccccc1)-c1oncc1CC2
inactive: [1] 106% | [2] 79.4% | [3] 92.8% | [4] 112% | [5] 61.8% | [6] 99% | [7] 95.1% | [8] 83.9% | [9] 123%

COC1=C(OC)C(=O)c2ccccc2C1=O
inactive: [1] 81.5% | [2] 102% | [3] 107% | [4] 97.4% | [5] 95% | [6] 94.8% | [7] 96.9% | [8] 120% | [9] 100%
